Reference: the supplement of paper PMC11732987, “Enantioselective OTUD7B fragment discovery through chemoproteomics screening and high-throughput optimisation” (Communications Chemistry, 2025)

Legend:
Test in all cases: log2 ratio of Biotin-Ahx-Ub-VS probe labelling (fragment/DMSO); higher = less target engagement (more negative = stronger competition), active = hit call of the paper (q ≤ 0.05, log2 ratio ≤ -1)
Conditions in all cases: compound concentration: 200 uM; treatment time: 3 h
USP42 = biological target: T1, USP42 (UniProt Q9H9J4)
T1 sequence (whole entry): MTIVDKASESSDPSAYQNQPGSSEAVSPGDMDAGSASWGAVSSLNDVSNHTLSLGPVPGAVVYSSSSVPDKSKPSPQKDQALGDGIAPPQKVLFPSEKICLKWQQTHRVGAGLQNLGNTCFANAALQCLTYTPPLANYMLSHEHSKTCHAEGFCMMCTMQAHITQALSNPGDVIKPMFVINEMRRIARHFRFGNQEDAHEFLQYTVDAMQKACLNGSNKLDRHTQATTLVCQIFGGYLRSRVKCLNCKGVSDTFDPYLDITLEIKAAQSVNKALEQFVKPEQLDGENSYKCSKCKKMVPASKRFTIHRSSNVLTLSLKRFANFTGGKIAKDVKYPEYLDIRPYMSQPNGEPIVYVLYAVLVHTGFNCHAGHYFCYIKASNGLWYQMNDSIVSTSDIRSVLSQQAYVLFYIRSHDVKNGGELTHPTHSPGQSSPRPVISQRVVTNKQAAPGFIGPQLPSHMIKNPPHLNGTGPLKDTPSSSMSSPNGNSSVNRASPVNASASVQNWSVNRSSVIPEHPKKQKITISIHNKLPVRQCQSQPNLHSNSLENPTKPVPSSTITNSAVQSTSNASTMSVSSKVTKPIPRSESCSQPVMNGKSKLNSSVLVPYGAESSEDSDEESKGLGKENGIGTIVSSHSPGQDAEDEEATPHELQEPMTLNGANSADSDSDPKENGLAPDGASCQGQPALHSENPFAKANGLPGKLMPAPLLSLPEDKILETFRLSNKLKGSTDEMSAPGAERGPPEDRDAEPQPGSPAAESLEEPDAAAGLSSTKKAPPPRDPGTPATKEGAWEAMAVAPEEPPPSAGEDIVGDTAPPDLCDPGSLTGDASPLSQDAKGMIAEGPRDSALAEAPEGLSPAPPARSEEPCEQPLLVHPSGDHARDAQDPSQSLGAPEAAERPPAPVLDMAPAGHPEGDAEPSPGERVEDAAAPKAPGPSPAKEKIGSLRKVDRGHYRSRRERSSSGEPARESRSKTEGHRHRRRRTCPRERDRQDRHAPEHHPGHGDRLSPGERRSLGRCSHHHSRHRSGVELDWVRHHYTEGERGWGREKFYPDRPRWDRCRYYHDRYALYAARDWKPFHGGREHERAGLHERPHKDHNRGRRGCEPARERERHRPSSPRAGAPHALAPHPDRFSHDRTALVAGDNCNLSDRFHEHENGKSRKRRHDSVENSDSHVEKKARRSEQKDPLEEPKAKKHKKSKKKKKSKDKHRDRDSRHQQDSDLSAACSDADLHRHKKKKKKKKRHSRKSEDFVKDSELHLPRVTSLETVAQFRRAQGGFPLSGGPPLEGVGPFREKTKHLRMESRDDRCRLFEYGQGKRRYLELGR
Outline: (§1)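 Average log2 ratios of fragment over vehicle were obtained by unpaired t-test from global-median-normalised Spectronaut label-free quantities. Proteins with ≥2 unique peptides were included. HEK293T lysate (495 µg per sample) was treated in triplicate with fragment at 200 µM or vehicle for 3 h, then with Biotin-Ahx-Ub-VS at 0.5 µM final for 1 h, and labelled DUBs were NeutrAvidin-enriched and run by diaPASEF LC-MS/MS.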

USP46 = USP46 (UniProt P62068)
USP46, sequence (P62068 whole entry): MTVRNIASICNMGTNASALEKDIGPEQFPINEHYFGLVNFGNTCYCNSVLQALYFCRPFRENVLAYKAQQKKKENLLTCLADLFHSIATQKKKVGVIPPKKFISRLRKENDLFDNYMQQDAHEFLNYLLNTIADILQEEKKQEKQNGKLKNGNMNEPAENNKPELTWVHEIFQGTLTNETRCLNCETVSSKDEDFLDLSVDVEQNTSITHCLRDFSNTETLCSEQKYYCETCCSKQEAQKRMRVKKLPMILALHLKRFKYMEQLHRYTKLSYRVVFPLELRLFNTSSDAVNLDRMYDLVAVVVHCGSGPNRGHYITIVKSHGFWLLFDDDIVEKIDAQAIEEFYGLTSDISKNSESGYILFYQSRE
Outline: as §1

USP47 = biological target: T2, USP47 (UniProt Q96K76)
T2 sequence (whole entry): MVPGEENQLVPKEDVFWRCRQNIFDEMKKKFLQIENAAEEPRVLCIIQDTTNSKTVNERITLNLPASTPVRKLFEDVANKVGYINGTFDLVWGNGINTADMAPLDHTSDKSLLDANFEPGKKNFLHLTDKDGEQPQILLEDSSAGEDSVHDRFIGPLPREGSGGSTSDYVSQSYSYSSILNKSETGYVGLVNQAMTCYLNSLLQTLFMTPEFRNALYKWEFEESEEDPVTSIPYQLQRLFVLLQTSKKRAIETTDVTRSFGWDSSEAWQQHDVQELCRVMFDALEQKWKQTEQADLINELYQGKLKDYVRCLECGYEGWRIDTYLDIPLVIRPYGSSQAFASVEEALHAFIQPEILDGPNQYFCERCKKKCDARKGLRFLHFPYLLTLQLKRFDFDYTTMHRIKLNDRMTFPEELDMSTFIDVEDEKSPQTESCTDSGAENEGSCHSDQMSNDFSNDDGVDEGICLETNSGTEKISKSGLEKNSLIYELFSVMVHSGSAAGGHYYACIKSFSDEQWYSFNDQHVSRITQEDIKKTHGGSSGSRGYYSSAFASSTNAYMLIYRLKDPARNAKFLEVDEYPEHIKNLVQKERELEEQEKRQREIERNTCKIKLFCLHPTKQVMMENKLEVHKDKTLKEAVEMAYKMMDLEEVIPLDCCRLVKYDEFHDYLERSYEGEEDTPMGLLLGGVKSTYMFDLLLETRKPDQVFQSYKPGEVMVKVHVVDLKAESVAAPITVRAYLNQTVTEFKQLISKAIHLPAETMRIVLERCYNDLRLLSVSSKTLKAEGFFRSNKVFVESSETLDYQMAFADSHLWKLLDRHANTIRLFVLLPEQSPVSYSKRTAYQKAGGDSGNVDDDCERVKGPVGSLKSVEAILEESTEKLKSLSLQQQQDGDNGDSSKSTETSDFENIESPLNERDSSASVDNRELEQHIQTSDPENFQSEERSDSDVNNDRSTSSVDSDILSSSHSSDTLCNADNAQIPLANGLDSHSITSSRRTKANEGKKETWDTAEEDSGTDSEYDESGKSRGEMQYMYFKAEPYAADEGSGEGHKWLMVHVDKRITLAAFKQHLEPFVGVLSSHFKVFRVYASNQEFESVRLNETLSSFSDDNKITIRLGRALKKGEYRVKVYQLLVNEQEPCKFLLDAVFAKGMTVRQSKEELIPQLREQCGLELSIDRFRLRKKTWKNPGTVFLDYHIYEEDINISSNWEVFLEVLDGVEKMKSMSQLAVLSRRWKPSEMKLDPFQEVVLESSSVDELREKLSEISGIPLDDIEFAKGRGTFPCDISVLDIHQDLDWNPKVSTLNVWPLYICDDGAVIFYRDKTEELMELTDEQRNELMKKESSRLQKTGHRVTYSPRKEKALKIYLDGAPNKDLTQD
Outline: as §1

USP48 = biological target: T3, USP48 (UniProt Q86UV5)
T3 sequence (whole entry): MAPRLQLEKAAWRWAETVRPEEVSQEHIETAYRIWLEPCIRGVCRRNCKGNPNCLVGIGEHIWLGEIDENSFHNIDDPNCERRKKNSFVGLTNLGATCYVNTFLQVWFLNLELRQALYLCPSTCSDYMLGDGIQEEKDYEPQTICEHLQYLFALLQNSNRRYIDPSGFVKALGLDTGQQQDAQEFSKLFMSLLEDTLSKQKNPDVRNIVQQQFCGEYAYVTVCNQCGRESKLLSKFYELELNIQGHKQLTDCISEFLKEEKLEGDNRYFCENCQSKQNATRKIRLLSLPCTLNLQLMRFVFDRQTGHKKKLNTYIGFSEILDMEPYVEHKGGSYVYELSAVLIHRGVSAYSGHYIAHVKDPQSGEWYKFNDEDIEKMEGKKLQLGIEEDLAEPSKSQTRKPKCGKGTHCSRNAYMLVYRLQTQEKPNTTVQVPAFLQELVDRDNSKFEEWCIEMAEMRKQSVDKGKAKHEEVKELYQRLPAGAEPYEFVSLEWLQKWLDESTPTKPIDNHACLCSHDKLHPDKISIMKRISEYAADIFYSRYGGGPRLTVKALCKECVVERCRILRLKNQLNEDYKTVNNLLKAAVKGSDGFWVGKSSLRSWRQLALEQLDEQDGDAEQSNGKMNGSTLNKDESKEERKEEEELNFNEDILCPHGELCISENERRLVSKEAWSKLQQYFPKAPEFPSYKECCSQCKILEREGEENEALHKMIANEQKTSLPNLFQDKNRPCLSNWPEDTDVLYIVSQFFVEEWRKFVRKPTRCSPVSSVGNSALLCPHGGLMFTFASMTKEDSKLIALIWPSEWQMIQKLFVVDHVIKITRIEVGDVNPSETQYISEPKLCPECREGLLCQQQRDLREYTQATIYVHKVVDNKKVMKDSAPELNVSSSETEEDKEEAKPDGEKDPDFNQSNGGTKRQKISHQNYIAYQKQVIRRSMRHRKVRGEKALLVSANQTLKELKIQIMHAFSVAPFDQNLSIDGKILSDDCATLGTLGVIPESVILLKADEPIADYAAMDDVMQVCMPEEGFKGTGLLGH
Outline: as §1

USP5 = biological target: T4, USP5 (UniProt P45974)
T4 sequence (whole entry): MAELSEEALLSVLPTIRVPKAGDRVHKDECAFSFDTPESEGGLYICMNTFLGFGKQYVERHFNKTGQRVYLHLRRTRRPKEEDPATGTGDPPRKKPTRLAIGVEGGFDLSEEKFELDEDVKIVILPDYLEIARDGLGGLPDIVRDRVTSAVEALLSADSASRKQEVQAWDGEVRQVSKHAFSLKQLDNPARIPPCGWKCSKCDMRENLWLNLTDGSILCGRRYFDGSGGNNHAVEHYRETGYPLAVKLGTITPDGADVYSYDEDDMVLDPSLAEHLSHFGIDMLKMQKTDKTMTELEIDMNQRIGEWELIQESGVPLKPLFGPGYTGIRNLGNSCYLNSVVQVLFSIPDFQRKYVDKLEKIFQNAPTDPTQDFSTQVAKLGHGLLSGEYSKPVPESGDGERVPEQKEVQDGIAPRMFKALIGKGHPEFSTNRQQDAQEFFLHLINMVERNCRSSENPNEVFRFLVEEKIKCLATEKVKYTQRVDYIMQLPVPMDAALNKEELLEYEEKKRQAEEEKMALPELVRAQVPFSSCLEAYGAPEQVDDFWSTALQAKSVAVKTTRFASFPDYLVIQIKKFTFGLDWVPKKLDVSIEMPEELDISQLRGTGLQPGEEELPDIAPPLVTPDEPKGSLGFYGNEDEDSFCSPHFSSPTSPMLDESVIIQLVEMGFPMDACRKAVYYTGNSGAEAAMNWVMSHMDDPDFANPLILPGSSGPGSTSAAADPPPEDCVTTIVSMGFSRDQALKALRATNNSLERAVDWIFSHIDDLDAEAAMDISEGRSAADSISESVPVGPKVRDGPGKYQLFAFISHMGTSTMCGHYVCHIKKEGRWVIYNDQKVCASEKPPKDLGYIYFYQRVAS
Outline: as §1

USP54 = USP54 (UniProt Q70EL1)
Outline: as §1

USP7 = USP7 (UniProt Q93009)
USP7, sequence (Q93009 whole entry, looked up): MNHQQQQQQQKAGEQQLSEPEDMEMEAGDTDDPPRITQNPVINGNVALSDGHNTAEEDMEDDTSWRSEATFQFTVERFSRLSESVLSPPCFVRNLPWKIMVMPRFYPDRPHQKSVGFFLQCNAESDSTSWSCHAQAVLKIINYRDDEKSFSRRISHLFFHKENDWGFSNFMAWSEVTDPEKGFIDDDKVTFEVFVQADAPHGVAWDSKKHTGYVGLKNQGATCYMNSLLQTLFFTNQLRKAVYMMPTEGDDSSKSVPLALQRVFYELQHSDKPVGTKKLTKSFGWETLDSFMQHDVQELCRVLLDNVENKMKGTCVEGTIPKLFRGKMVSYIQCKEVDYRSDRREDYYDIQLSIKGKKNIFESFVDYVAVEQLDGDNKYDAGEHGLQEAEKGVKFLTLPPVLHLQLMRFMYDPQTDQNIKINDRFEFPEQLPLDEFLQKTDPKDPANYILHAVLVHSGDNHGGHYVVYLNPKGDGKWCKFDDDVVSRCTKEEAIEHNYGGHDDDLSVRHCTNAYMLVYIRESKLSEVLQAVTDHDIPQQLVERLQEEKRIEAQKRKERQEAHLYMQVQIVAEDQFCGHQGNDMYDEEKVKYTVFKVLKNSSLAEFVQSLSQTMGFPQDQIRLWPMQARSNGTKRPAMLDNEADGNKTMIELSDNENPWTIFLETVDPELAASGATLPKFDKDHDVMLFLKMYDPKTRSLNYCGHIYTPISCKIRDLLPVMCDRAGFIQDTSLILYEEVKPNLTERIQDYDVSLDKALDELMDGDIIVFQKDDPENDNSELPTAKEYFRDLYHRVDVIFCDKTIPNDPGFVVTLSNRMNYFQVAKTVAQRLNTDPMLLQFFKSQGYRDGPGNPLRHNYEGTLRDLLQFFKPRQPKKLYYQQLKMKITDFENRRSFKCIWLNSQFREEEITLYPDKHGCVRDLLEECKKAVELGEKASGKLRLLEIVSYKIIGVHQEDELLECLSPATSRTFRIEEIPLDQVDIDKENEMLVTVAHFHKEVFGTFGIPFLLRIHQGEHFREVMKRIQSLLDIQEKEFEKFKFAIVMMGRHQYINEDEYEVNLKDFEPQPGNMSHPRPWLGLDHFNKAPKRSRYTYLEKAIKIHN
Outline: as §1

USP8 = biological target: T5, USP8 (UniProt P40818)
T5 sequence (whole entry): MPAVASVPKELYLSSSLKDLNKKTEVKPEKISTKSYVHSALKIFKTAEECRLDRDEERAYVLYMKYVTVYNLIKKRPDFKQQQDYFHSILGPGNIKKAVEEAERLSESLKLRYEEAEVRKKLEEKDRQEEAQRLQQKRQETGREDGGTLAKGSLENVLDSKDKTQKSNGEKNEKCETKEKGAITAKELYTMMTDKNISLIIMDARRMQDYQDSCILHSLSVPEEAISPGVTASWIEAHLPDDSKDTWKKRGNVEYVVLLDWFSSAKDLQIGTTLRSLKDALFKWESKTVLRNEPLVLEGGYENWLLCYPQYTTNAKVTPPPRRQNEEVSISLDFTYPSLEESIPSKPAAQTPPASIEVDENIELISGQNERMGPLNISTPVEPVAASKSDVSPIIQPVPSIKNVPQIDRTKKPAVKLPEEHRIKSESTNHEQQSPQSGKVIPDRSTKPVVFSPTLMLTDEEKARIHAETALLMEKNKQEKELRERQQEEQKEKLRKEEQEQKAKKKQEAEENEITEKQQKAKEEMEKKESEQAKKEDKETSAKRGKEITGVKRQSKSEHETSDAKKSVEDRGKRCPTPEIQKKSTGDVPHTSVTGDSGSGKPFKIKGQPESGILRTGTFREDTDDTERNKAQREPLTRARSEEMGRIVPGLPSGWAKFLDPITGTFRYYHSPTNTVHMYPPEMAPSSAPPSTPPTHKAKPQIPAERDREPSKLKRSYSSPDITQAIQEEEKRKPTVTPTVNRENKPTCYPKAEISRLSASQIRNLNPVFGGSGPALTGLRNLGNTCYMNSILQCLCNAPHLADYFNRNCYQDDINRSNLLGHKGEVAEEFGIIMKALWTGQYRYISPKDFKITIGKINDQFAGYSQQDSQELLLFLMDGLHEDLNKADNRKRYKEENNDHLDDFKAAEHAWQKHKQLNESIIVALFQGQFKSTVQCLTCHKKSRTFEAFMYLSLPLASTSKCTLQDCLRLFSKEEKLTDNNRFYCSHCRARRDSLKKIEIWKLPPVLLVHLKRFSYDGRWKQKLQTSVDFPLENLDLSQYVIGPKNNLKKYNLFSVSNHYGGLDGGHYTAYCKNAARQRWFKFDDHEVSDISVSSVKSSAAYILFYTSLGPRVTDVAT
Outline: as §1

USP9X = USP9X (UniProt Q93008)
USP9X, sequence (Q93008 whole entry): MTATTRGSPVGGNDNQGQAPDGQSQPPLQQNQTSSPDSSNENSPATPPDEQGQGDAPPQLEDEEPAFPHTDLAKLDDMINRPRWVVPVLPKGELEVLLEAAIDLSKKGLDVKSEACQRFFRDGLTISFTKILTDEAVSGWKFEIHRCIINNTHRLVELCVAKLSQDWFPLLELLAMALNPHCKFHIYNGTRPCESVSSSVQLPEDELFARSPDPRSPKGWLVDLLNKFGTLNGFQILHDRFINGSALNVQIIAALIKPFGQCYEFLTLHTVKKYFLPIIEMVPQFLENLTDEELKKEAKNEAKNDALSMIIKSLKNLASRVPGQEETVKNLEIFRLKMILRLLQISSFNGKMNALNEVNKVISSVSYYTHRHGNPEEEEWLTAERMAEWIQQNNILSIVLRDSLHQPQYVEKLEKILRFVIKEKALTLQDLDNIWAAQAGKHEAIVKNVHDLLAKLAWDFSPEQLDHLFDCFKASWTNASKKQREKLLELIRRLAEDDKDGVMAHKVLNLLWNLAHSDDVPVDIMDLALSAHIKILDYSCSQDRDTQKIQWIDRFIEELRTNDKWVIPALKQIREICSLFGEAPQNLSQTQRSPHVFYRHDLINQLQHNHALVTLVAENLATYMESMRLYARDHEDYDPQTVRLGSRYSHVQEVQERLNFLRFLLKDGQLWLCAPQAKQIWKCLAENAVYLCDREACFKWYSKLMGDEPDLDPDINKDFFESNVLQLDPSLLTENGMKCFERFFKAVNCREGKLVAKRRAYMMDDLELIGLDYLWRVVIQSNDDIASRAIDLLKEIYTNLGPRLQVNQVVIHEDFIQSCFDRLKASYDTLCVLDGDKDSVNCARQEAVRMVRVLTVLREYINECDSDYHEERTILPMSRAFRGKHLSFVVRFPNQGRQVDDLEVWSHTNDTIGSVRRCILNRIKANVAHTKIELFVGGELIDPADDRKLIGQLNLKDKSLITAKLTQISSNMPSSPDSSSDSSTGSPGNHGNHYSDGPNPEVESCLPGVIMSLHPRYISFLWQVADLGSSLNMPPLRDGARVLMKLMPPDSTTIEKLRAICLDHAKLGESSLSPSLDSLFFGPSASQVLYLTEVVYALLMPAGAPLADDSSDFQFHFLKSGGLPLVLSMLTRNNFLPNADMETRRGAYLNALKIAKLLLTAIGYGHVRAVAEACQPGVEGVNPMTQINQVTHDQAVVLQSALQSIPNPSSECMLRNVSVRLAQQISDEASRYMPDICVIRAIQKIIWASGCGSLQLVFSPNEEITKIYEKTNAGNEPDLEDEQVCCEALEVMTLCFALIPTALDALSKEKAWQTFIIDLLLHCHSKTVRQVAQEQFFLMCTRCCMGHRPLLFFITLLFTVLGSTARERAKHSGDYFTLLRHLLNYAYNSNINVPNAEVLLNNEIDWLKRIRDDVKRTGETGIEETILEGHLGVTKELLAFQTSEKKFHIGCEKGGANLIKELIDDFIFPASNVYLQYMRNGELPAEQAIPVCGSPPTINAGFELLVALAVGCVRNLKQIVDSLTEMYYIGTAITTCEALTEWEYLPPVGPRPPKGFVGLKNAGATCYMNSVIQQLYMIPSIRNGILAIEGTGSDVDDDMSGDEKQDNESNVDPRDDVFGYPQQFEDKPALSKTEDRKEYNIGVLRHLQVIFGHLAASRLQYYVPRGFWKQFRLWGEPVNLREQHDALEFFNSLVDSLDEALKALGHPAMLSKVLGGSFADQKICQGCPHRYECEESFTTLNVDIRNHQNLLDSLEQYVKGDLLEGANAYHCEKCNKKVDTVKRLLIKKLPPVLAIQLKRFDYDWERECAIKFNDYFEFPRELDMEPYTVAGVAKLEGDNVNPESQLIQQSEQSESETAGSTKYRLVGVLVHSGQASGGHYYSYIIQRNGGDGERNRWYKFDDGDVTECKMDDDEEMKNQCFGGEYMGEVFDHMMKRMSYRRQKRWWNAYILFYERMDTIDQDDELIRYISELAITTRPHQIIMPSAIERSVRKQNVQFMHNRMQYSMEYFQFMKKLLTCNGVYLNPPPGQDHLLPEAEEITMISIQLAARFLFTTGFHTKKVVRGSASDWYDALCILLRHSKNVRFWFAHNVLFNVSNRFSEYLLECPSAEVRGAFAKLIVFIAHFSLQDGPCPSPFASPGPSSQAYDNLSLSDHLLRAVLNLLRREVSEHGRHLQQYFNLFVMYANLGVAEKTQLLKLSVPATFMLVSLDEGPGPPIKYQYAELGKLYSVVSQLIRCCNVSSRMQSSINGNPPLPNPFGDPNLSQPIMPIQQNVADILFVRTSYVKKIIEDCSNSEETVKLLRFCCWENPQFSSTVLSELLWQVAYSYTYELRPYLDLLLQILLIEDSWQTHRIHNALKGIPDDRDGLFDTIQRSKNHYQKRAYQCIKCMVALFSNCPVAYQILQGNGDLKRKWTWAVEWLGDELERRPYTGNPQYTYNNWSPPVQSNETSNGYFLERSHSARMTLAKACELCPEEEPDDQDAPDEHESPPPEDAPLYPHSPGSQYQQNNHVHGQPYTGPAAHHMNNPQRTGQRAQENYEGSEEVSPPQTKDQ
Outline: as §1

UniProt O00487 = biological target: UniProt O00487
UniProt O00487, sequence (O00487 whole entry): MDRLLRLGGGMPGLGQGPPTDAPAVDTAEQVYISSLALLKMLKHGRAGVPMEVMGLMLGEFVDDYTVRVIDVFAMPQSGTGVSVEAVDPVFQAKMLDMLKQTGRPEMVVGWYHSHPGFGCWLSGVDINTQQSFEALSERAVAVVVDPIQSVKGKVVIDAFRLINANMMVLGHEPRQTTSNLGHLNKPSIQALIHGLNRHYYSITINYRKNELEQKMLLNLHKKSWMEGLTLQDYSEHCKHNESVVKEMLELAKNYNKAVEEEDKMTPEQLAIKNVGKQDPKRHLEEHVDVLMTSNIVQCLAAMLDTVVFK
Outline: as §1

Measured: log2 ratio of Biotin-Ahx-Ub-VS probe labelling

CCc1c[nH]c(CNC(=O)CCl)n1.Cl
inactive: USP42 0.203 | USP46 -0.136 | USP47 -0.108 | USP48 -0.267 | USP5 -0.335 | USP54 0.304 | USP7 -0.288 | USP8 -0.335 | USP9X -0.236 | UniProt O00487 -0.193
